The full list was thinned out, with hits kept by preference.
Tb PYK inh = blocks Trypanosoma brucei pyruvate kinase; Q57TT1; TbPYK enzyme, Kinase-Glo Plus ATP luminescence, 45 min; Potency, µM (series often up to 76.8 µM), inactives show at the highest dose activity, negative = inhibition, most hits filed as inhibitors; 0.12% of 410,000 active; AID 624173; also: potency is read from the fitted curve at half-maximal effect; % is scaled to controls: 0 for no effect and ±100 for the full control effect; nearly all actives have a fitted effect of over 50% in size
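Readout: single end-point luminescence (Kinase-Glo Plus, 10 min). Reaction conditions were TbPYK/substrate plus 130 uM ADP, 45 min at RT, pH 7.2 TEA buffer. No-enzyme wells served as controls, and data were normalized before concentration-response fitting.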
Sm TGR block = blocks Schistosoma mansoni thioredoxin glutathione reductase; 3% of 360,000 active; Potency, µM (top dose mostly 114 µM), for inactives: at the highest dose activity change, negative = inhibition, hits mostly inhibitors; purified TGR, DTNB reduction, TNB absorbance 405 nm; Q962Y6; also: potency is read from the fitted curve at half-maximal effect; % is scaled to controls: 0 for no effect and ±100 for the full control effect; nearly all actives have a fitted effect of over 60% in size
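First, TGR (20 nM dispensed) and NADPH were mixed with compound. Second, a 15 min room-temperature incubation followed. Third, further NADPH and then DTNB were added to start the reaction. Finally, TNB absorbance was monitored kinetically.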
Shiga toxin inh = blocks Shiga toxin action in Vero cells | Vero cells, Shiga toxin protein synthesis inhibition reporter | inhibition, % at 38.7 µM | 9.2% of 290,000 active | AID 2315; in the data active = inhibition mostly above about 28%, no sharp cut-off; inactive = mostly below about 43%; also: 0% is about no effect
CHX counter = affects cycloheximide protein synthesis inhibition readout, counter-screen; cell reporter, cycloheximide protein synthesis inhibition counterscreen; max response, %; 12% of 300,000 active; in the data active = max response mostly above about 13%, no sharp cut-off; inactive = mostly below about 14%; also: read at 38.3 µM for the half of the compounds with a filed dose; 0% is about no effect
Giardia FBPA inh = Giardia lamblia aldolase inhibition; purified Giardia FBPA; A8B2U2; AID 2451; Potency, µM (top dose mostly 59.6 µM), for inactives: top-dose activity, negative = inhibition, most hits filed as inhibitors; 0.71% of 290,000 active; also: potency is read from the fitted curve at half-maximal effect; % is scaled to controls: 0 for no effect and ±100 for the full control effect; nearly all actives have a fitted effect of over 55% in size
Target sequence (A8B2U2 whole entry, looked up): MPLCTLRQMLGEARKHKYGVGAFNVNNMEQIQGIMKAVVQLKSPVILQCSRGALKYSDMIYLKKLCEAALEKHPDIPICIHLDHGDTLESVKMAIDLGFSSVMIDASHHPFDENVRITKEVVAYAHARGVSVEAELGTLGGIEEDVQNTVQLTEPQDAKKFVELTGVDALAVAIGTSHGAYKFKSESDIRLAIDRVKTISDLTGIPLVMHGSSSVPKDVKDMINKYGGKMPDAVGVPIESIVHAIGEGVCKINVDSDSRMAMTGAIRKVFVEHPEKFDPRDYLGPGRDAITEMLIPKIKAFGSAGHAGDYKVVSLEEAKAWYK
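40 nM FBPA preincubated 10 min at RT with compound (up to 57.5 uM final), then substrate plus GAPDH/TPI/NAD/arsenate coupling and diaphorase/resazurin added. Fluorescence read after 20 min at RT, 525/598 nm.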
LmPK inh = inhibitors of Leishmania mexicana pyruvate kinase; Q27686; purified LmPK, Kinase-Glo ATP luminescence, 1 h; Potency, µM (highest dose often 57.5 µM), inactives show at the highest dose activity change, negative = inhibition, usual class: inhibitors; 0.37% of 290,000 active; AID 1721; also: potency is read from the fitted curve at half-maximal effect; % is scaled to controls: 0 for no effect and ±100 for the full control effect
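qHTS format; LmPK 0.1 nM; substrates PEP 0.5 mM and ADP 0.1 mM. One-hour room-temperature incubation, then coupled luciferase luminescence; 0.5 nM enzyme wells mark activation.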
* marks the source's active call; other numbers are inactive results; i = inactive; ? = inconclusive; · = no result given; [ ] = dose if it differs, or a comment. Unless noted, calls follow the shape of the dose curve; as a rule, active = well fitted curve in the direction sought with a large enough effect; inconclusive = small, poorly fitted or top-dose-only effect, or another doubt; inactive = no such curve, though single readings can be large; an effect the other way counts as inactive or inconclusive.

SMILES	Tb PYK inh	Sm TGR block	Shiga toxin inh	CHX counter	Giardia FBPA inh	LmPK inh
COc1ccccc1-c1cc(C(F)(F)F)nc(S(=O)(=O)CCCC(=O)O)n1	-3.5%	?	-27.2	-1.7	13.7%	10.8%
O=C(CCl)c1ccc2[nH]c(=O)oc2c1	-1.0%	11.2µM*	-4.7	-3.1	-11.5%	5.6%
CCc1ccc(OCC(=O)N(Cc2ccc(C(C)C)cc2)C2CCS(=O)(=O)C2)cc1 (stereo not drawn)	8.0%	2.3%	·	·	·	·
O=c1c2cn[nH]c2nc(SCc2cc(=O)n3cc(Br)ccc3n2)n1-c1ccc(Br)cc1	8.3%	-20.0%	25.8	21.9*	-0.7%	14.5%
CC(=O)Nc1cccc(OCC(=O)Nc2ccccc2)c1	-2.0%	14.3%	114.5*	46.8*	-0.7%	-22.9%
Cc1nc2ccc(C(=O)NC(C)(C)C)cn2c1N(C)C(=O)CCc1ccccc1	-2.5%	·	·	·	·	·
CC(=O)NCC(=O)N1CCCC(C(=O)c2ccc(Oc3ccccc3)cc2)C1 (stereo not drawn)	0.1%	9.1%	19.6	13.2	-9.7%	4.1%
O=C(COC(=O)CNC(=O)c1ccc(Cl)cc1Cl)NC1CCCCCCC1	2.1%	-3.1%	·	·	·	·
COc1ccc(C(C#N)N2CCCCCC2)cc1OC (stereo not drawn)	2.5%	0.0%	7.0	-1.7	0.7%	0.0%
CCOC(=O)c1cccc(NC(=O)CCCn2nc(C)c3c(C)n(-c4ccccc4)nc3c2=O)c1	-10.9%	3.2%	·	·	·	·
O=c1oc2ccccc2c2c1C1O[C@](c3ccsc3)(Cc3ccccc31)O2	·	11.2µM*	i	4.9	18.1%[12.9 µM]	-5.0%[11.5 µM]
CCN(CC)CCNC(=O)c1ccc(CSc2nc3ccncc3n2Cc2cccc(F)c2)cc1	0.5%	-2.2%	·	·	·	·
CC(=O)N1CCN(c2ccc(NC(=O)c3cccc(C)c3)cc2)CC1	1.7%	0.1%	·	12.8*	1.0%	-1.4%
COc1ccc(C2=NN(CN3C(=O)C(=O)c4ccccc43)C(c3ccc(OC)cc3)C2)cc1 (stereo not drawn)	-15.8%	-10.9%	131.2*	75.8*	-9.2%	-1.8%
COc1ccc(Cl)cc1NC(=S)NNC(=O)c1cccnc1	-10.0%	-0.3%	-8.0	-1.4	12.6%	-1.7%
Cc1nc2ccccn2c1C(=O)NC1CCCC1	-0.9%	6.2%	-6.6	2.3	1.6%	2.0%
COc1ccc(C(=O)Nc2ccc(C3CC3(Cl)Cl)cc2)cc1 (stereo not drawn)	-3.8%	22.0%	32.2	21.5*	-3.3%	11.3%
COc1ccc(S(=O)(=O)N(CC(=O)Nc2ccccc2Cl)Cc2ccccc2)cc1	-10.3%	1.9%	·	·	·	·
Cc1cc(NC(=O)c2cc(CC(C)C)on2)no1	4.6%	4.1%	81.4*	42.9*	6.3%	-3.3%
CO/N=C/c1ccc(Oc2ccc(C)cc2)nc1	-3.3%	2.6%	44.9*	26.8*	-0.2%	-0.9%
CN1CC(C(=O)c2ccccc2)C(C(=O)c2ccccc2)C1 (stereo not drawn)	-9.8%	-1.9%	112.4*	54.7*	-4.4%	2.2%
COc1ccc(Oc2ncc3ncc(=O)n(C4CC4)c3n2)cc1	·	·	·	·	-2.7%	·
CCOc1ccccc1NC(=O)CSc1nc2c(oc3ccccc32)c(=O)n1C(C)C	0.4%	1.5%	·	·	·	·
CC(C)Cn1c(S(=O)(=O)O)nc2ccccc21	-2.4%	-0.1%	-1.5	7.6	-10.9%	-1.4%
NNc1nc2sc3c(c2c(=O)n1Cc1ccccc1)CCC3	-3.7%	-13.3%	32.1	12.2	-8.5%	-2.2%
SMILES	Tb PYK inh	Sm TGR block	Shiga toxin inh	CHX counter	Giardia FBPA inh	LmPK inh
CC1=C(C(=O)Nc2ccccc2)C(c2ccco2)n2ncnc2N1 (stereo not drawn)	-5.4%	-3.4%	11.4	0.8	1.2%	0.2%
Cc1ccccc1C(=O)Nc1ccc(N2CCOCC2)nc1	-2.1%	34.9%	58.2*	29.8*	0.0%	-1.4%
Nc1cc(Cl)ccc1Oc1ccc2ccccc2c1	3.0%	2.4%	40.5*	34.1*	-7.2%	0.5%
Cc1ccc(NCc2ccc([N+](=O)[O-])s2)cc1	-6.1%	-28.7%	49.0*	25.3*	-14.3%	-1.2%
Cc1cc(C)nc(SCC(=O)Nc2nc(-c3ccccc3)c(-c3ccccc3)o2)n1	-0.3%	-9.6%	-1.3	-0.6	21.1%	1.2%
COc1cc2c(cc1CC=C(C)C)C(=O)C[C@@H](c1ccc(O)cc1)O2	·	·	-1.5	-7.6	-3.4%	·
CCC(CC)C(=O)N(C)c1c(C)nc2c(OCc3cccc(Cl)c3)cccn12	0.8%	·	·	·	·	·
COc1ccc(-c2c3c(=O)n(C)c(=O)n(C)c3cn2Cc2cccnc2)cc1	0.4%	?	125.6*	17.1*	-25.1%	3.2%
CC(C)(C)C1CCc2nc(NC(=O)COc3ccccc3[N+](=O)[O-])sc2C1 (stereo not drawn)	2.1%	-2.7%	·	·	·	·
O=C(N/N=C/c1cccs1)c1cccc(NC(=O)c2ccc(Cl)cc2)c1	·	-14.1%	12.6	29.1*	3.9%	-0.2%
Cc1onc(-c2ccccc2Cl)c1C(=O)Nc1nnc(-c2ccc(Br)cc2)s1	2.5%	7.4%	13.8	21.8*	5.7%	-1.5%
C=CCOc1ccc(C2C(C(=O)c3ccco3)=C(O)C(=O)N2CCCN(CC)CC)cc1 (stereo not drawn)	3.2%	-20.5%	30.5	9.5*	-10.0%	-6.2%
COCCSc1nnc(NC(=O)c2ccco2)s1	-6.6%	-27.1%	36.0	19.9*	-23.1%	-5.9%
O=C(Nc1nc2cc3c(cc2s1)OCO3)C1CCCCC1	-3.5%	0.8%	108.3*	89.2*	·	0.4%
CC(C)(C)C(=O)OC/C(N)=N/OC(=O)c1ccc(Cl)cc1	1.8%	7.3%	58.4	24.5*	-4.4%	-0.6%
CCCCN1CC(=O)N2[C@H](c3ccc(Cl)cc3)[C@@H]3C(=O)N(CC)C(=O)[C@@H]3[C@]2(C)C1=O	1.3%	2.0%	-2.9	-3.5	0.0%	-3.0%
O=C(CNc1cc(S(=O)(=O)N2CCOCC2)ccc1N1CCCC1)Nc1ccc(Cl)cc1F	0.6%	·	·	·	·	·
Cc1ccc(C(=O)CSc2nnc(-c3ccccc3N)n2C)cc1	0.5%	13.2%	94.4*	64.9*	-4.2%[12.9 µM]	0.1%
CCN(CC)C(=O)C1=C(C)N(CCC2=CCCCC2)C(=O)C(CC(=O)NCc2cccs2)C1 (stereo not drawn)	-1.2%	·	·	·	·	·
O=C(CCc1ccccc1)c1ccc2c(c1)OCCCO2	-9.0%	-7.2%	125.0*	69.2*	2.1%	0.0%
CC1(C)Oc2ccc(C(=O)Nc3ccccc3F)cc2N(CC(=O)N2CCOCC2)C1=O	0.0%	-3.1%	48.3	12.4*	8.8%	0.3%
C#CCNC(=O)C1=C[C@H](C)[C@@H](CCCO)[C@H](OCC)O1	4.4%	10.7%	-11.2	-2.5	3.4%	1.1%
O=C(/C=C/c1c(Cl)nc2ccccn12)Nc1ccc(F)cc1	2.5%	1.1%	12.3	14.8*	-2.8%	-0.2%
C=CCc1c(C)nc2c(OC)cccc2c1Cl	-6.3%	25.8%	34.1	13.6*	-4.6%	0.0%
C=C(C)c1sc(-c2ccccc2)nc1C	2.3%	·	·	·	·	·
CCC1CCCCN1Cc1nc2ccccc2c(=O)n1CC(C)=O (stereo not drawn)	3.3%	10.3%	74.6*	33.7*	14.4%	3.1%
